Only some compounds are listed: those with a hit (about 2.4% of all), similar ones and a draw of the others.
TMEM16A act: mouse TMEM16A channel activation, primary screen; Q8BHY3; 340,000 compounds, 0.3% hits; AID 623877; B-score at 10 µM; HEK293 TMEM16A/YFP-H148Q/I152L, iodide quench fluorescence; active compounds read low;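 active = fluorescence-ratio B-score plate-corrected deviation score at least 3 library SD below zero, with starting fluorescence score within 5 deviations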;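 also: channel opened by trigger with iodide after compound preincubation; score built on the fluorescence ratio of max minus min over baseline; more negative score means more quench and so TMEM16A activation or potentiation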
CHT allo act: human CHT allosteric activation. B-score at 10 µM. CHT-expressing cells, membrane potential dye, choline EC20; active compounds read high; LV-AA mutant CHT in HEK293 cells. AID 488977. 310,000 compounds, 0.49% hits;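 active = initial fluorescence not abnormally high and integrated response B-score, plate-corrected, over 3 SD above library mean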
CHT inh: human CHT choline transport inhibition | 310,000 compounds, 0.86% hits | B-score at 10 µM | CHT-expressing cells, membrane potential dye, choline response; active compounds read low | AID 488975 | Q9GZV3;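 active = B-score over 3 SD under the library average, and starting fluorescence ratio not unusually high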;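 also: choline stimulus applied at its EC90 after an EC20 pre-addition; B-score computed on integrated fluorescence ratio after choline addition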
TMEM16A inh: mouse TMEM16A channel inhibition, primary screen; 310,000 compounds, 1.2% hits; normalized B-score (activity score, 25-100; higher = stronger inhibition) at 10 µM; Q8BHY3; AID 588511; HEK293 TMEM16A/YFP iodide influx fluorescence, ionomycin;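 active = ratio plate-corrected score three or more library SD toward inhibition, starting fluorescence score within five deviations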;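 also: score derived from kinetic fluorescence span divided by baseline fluorescence per well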
TMEM16A reconf: re-confirmation of mouse TMEM16A chloride channel inhibitors | shares compounds with TMEM16A inh | HEK293 TMEM16A/YFP-H148Q, iodide quench fluorescence; ionomycin added to raise cell calcium | inhibition, % at 10 µM | 2,300 compounds, 39% hits;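 active = mean duplicate percent inhibition, scaled so buffer wells are 0 and the reference blocker 100, over three buffer SD above buffer mean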
TMEM16A Ca cntr: counter-screen for TMEM16A inhibitors: effect on calcium mobilization; AID 652231; 2,300 compounds, 2% hits; calcium response (% of ionomycin), % at 10 µM; TMEM16A/YFP HEK293, Fluo4 calcium mobilization; shares compounds with TMEM16A inh;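 active = duplicate-averaged calcium signal over 20% of the ionomycin maximum, relative to buffer baseline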;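 also: each well's signal is peak minus trough fluorescence divided by its pre-addition baseline; 0% = buffer wells and 100% = ionomycin wells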
Parental YFP cnt: parental YFP-HEK293 iodide quench counter-screen activity | 2,300 tested, under 10 active | ionomycin | YFP ratio F(max-min)/F0 at 10 µM | shares compounds with TMEM16A inh;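 active = yellow fluorescent protein signal ratio exceeding the buffer control mean by over 5 SD of those controls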;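 also: ratio is mean of duplicate wells from kinetic YFP trace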
ClC-1 rat inh: blocks the rat ClC-1 voltage-dependent chloride channel; shares compounds with TMEM16A inh; AID 652236; CHO ClC-1-YFP, iodide influx fluorescence quench; iodide control reads 0, buffer control 100; 2,300 tested, under 10 active; ratio percent, % at 10 µM;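 active = duplicate-mean ratio percent above the mean of iodide-only control wells, which defines zero, plus 5 of their SD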;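 also: higher percent means stronger block of ClC-1 iodide influx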
* marks the source's active call; other numbers are inactive results; i = inactive; · = no result shown.

SMILES	TMEM16A act	CHT allo act	CHT inh	TMEM16A inh	TMEM16A reconf	TMEM16A Ca cntr	Parental YFP cnt	ClC-1 rat inh
CCCn1c2ccccc2c2cnn(CC(=O)N(CC)CC)c(=O)c21	i	i	i	i	·	·	·	·
COc1cc(C(=O)Nc2nc(-c3ccc(C)cc3)cs2)ccc1OCC(=O)N1CCOCC1	i	i	i	i	·	·	·	·
Cc1ccc(C(=O)CSc2nnc(C(C)C)n2C)cc1C	i	i	i	i	·	·	·	·
COc1ccc(S(=O)(=O)Nc2nc3ccccc3nc2Nc2ccc3c(c2)OCO3)cc1	·	i	i	i	·	·	·	·
COc1ccc2cc3cc(C(=O)N4CCN(Cc5ccc6c(c5)OCO6)CC4)oc3nc2c1	i	i	i	25*	i	i	-1.1	-4
C[C@H](NC(=O)c1ccccc1Cl)C(=O)OC(C(=O)Nc1cc(C(F)(F)F)ccc1Cl)c1ccccc1 (some centres not stated)	i	i	i	25*	i	i	-1.4	-6
CSc1ccc(C(=O)C2CCCN(C(=O)CCc3c(C)nn(C)c3C)C2)cc1 (configuration not stated)	i	i	i	25*	i	i	-0.89	-11
CC(OC(=O)c1ccc(S(=O)(=O)N2CCCCC2)cc1)C(=O)Nc1ccc(C(N)=O)cc1 (configuration not stated)	i	·	·	·	·	·	·	·
Cc1ccc(NC(=S)NCCSc2ccc(Cl)cc2)c(C)c1	i	i	i	i	·	·	·	·
O=[N+]([O-])c1ccc(N2CCCC2)nc1	i	i	i	i	·	·	·	·
Cc1nn(-c2ccc(Cl)cc2)c(=O)c2ccccc12	i	i	i	i	·	·	·	·
Cc1cc(Cl)c(S(=O)(=O)N2CCSCC2)cc1OCC(=O)NC1CCCCC1	i	i	i	100*	28%*	i	-0.9	-12
O=C(NCc1cccc(C(F)(F)F)c1)c1cc(Cl)cc(Cl)c1	i	i	i	i	·	·	·	·
O=C(Cn1nc(-c2ccccc2)ccc1=O)NCc1ccc2c(c1)OCO2	i	i	i	i	·	·	·	·
O=C(Nc1nc2ccsc2c(=O)s1)c1ccc(F)cc1	i	i	i	i	·	·	·	·
CCC(=O)c1ccc(OCC(O)Cn2c(C)nc3ccccc32)cc1 (configuration not stated)	i	i	i	i	·	·	·	·
Cc1nnc(SCC(=O)Nc2nc(-c3ccccc3)cs2)n1N	i	i	i	100*	i	i	-1	-10
CC1CCCN(C(=O)Cc2cn(Cc3cccc(Cl)c3)c3ccccc23)C1 (configuration not stated)	i	i	i	100*	24%*	i	-1.1	-14
O=C1C=C(c2ccc(OC(F)(F)F)cc2)C[C@@H](c2ccc(F)cc2)C1	i	·	·	·	·	·	·	·
Cc1ccc(N2C(=O)/C(=C\c3ccco3)SC2=S)cc1	i	i	i	100*	i	i	-1.1	-13
Cc1nc2ccccc2n1CC(O)COc1ccccc1Cl (configuration not stated)	i	i	i	25*	i	i	-0.99	-13
c1ccc2c(c1)ncn2CCCOc1ccc2c(c1)CCC2	i	i	i	100*	i	i	-1.1	-8
COc1ccc(C2=NS(=O)(=O)N(C)C(C(=O)N3CCc4ccccc4C3)=C2)cc1OC	i	i	i	25*	26%*	i	-0.93	-9
CC(C)c1ccc(NC2CCCN(C(=O)CCc3cn[nH]c3)C2)cc1 (configuration not stated)	i	i	i	i	·	·	·	·
CCc1ccc(CNc2ccc(N3CCN(C(C)=O)CC3)cc2)cc1	i	i	i	25*	i	i	-1.1	-14
SMILES	TMEM16A act	CHT allo act	CHT inh	TMEM16A inh	TMEM16A reconf	TMEM16A Ca cntr	Parental YFP cnt	ClC-1 rat inh
COc1ccc(-c2cc(C(=O)Nc3sc4c(c3C#N)CCCC4)c3ccccc3n2)cc1	i	i	i	i	·	·	·	·
COc1ccc(C(=O)Nc2nc(-c3cccs3)cs2)cc1	i	i	i	100*	24%*	i	-1.1	-16
Cc1ccc(CNC(=O)CCNS(=O)(=O)c2cccc3nsnc23)cc1	i	i	i	100*	i	i	-0.74	-3
CCCCNC(=S)Nc1ccc(SC(F)F)cc1	i	i	i	100*	54%*	i	-0.95	-16
c1ccc(CCNc2ncnc3ccccc23)cc1	i	i	i	25*	i	i	-1	-26
Cc1ccc(C(=O)OCC(=O)c2c[nH]c3ccccc23)cc1	i	i	i	i	·	·	·	·
O=C(OCc1csc(-c2ccccc2)n1)c1ccc(O)cc1	i	i	i	100*	i	i	-1.1	-6
COC(=O)CCn1c(C)cc(C(=O)COc2ccccc2C(N)=O)c1C	i	i	i	i	21%*	i	-1.2	-8
CCOc1ccc(NC(=O)/C(C#N)=C/c2ccc(N3CCCC3)c(C)c2)cc1	i	i	i	i	·	·	·	·
COc1ccccc1-c1c(C)nn2c(N3CCOCC3)cc(C)nc12	i	i	i	i	·	·	·	·
O=C(CSc1nc2ccccc2o1)Nc1ccccc1N1CCCCCC1	i	i	i	25*	i	i	-1.3	-8
CCOc1cc(/C=N/Nc2nc(=O)[nH]nc2C)ccc1O	i	i	i	i	·	·	·	·
CC(=O)N1N=C(c2ccc(Cl)cc2)CC1c1ccco1 (configuration not stated)	i	i	i	i	·	·	·	·
Cc1ccc(Sc2ncccc2COC(=O)Nc2ccccc2)cc1	i	i	i	100*	i	i	-1.1	0
CCN(CC)c1ccc(C=Nc2cc(C)cc(C)c2)c(O)c1	-5.2*	i	i	25*	i	i	-1.1	-3
Oc1ccc(-c2[nH]ncc2-c2ccc(Cl)cc2)c(O)c1	i	i	i	25*	i	i	-1.4	-3
Cc1ccc(C)c(S(=O)(=O)Nc2ccc(C(=O)N3CC(C)OC(C)C3)cc2)c1 (configuration not stated)	i	·	·	·	·	·	·	·
